# Assay results published in PubChem BioAssay AID1851 (National Center for Advancing Translational Sciences (NCATS), 2009).
# The campaign covered roughly 16,000 compounds. About 5,700 (36%) were called active. Inconclusive results (about 24%) are left out. The list shows a part of the results. Unmarked numbers belong to inactive results. Calls follow the shape of the dose curve; as a rule, active = well fitted curve in the direction sought with a large enough effect; inconclusive = small, poorly fitted or top-dose-only effect, or effect the other way; inactive = no such curve, though single readings can be large or run the other way.
# Molecular target: Cytochrome P450 1A2 (Homo sapiens) (UniProt P05177)
# Sequence (P05177 whole entry, looked up): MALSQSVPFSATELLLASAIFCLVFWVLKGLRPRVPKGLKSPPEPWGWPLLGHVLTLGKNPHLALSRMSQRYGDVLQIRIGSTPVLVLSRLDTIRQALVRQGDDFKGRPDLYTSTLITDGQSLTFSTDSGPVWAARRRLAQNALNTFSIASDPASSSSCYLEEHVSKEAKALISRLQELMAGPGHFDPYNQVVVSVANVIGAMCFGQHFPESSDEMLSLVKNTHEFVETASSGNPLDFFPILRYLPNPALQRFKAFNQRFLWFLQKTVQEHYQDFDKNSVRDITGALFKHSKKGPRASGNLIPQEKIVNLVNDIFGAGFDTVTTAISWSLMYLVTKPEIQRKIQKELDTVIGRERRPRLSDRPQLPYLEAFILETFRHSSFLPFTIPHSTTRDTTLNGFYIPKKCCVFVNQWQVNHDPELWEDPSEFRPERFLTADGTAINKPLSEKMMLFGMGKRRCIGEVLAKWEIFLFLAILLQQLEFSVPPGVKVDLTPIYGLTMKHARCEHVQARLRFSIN
# Experiment: Cytochrome panel assay with activity outcomes
# Settings: recombinant CYP, pro-luciferin dealkylation, luminescence, p450-cyp1a2; series mostly up to 57.1 µM
# % is scaled to controls: 0 for no effect and ±100 for the full control effect.
SMILES,AC50,"activity, negative = inhibition"
O=c1cc(-c2ccccc2)[nH]n1-c1ccc([N+](=O)[O-])cc1,22.4 µM (active),–
CCCC[C@]1(C2CCCC2)Cc2cc(OCC(=O)O)c(Cl)c(Cl)c2C1=O,inactive,–
CNC(=O)NC(=O)CSc1nnc(-c2ccco2)n1Cc1ccccc1,inactive,–
COc1cc(/C=C\c2ccc(OC)cc2OC)cc(OC)c1,0.794 µM (active),–
CC(O)(CS(=O)(=O)Cc1ccc(Cl)cc1)C(=O)Nc1cccc(C(F)(F)F)c1 (configuration not stated),inactive,–
Cc1cc(NC(=O)c2c([N+](=O)[O-])cnn2C)no1,inactive,–
CC(Sc1nnc(Cc2cccs2)n1C1CCCCC1)C(N)=O (configuration not stated),inactive,–
CSc1nc(-c2ccc(C)cc2)[nH]c1S(=O)(=O)c1ccccc1,14.1 µM (active),–
CC(=O)[C@@]1(O)CC[C@H]2[C@H]3C[C@@H](C)C4=CC(=O)C=C[C@]4(C)[C@@]3(F)[C@@H](O)C[C@]21C,–,-14.8% [at 25.6 µM]
Cc1ncc(CO)c(CO)c1O,–,-13% [at 25.6 µM]
Cc1nc2nc(-c3ccc(Cl)cc3)nn2c(C)c1Cl,0.562 µM (active),–
CCNc1ncc2nc(-c3ccc(F)cc3)c(=O)n(C)c2n1,0.501 µM (active),–
COc1ccc(O[C@H]2C=C[C@@H](c3ccccc3)O[C@H]2COC(=O)CC/C(C)=N/O[C@@H]2O[C@H](COC(C)=O)[C@H](OC(C)=O)[C@H](OC(C)=O)[C@H]2OC(C)=O)cc1,–,7.86% [at 11.4 µM]
CC(C)(C)NCC[C@@H](O)c1cc(C(F)(F)F)nc2c(C(F)(F)F)cccc12,–,-9.91% [at 2.29 µM]
CCN=C(N)CSS(=O)(=O)O,–,-10.1% [at 11.4 µM]
COC(=O)N1CCC2(CCCN(Cc3ccc(C#N)cc3)C2)CC1,inactive,–
CCOC(=O)c1c2ccc(OCC(=O)N/N=C/c3ccc(Cl)cc3)cc2n2ccccc12,3.16 µM (active),–
COc1ccc(-n2c(=O)cnc3cnc(N(C)C)nc32)cc1,5.01 µM (active),–
CCC(C)Nc1nc(OCC(F)(F)F)nc(OCC(F)(F)F)n1 (configuration not stated),10 µM (active),–
COc1ccccc1CNc1ncnc2ccc(-c3ccc(C(=O)N(C)C)cc3)cc12,12.6 µM (active),–
O=C(NC1CCCc2ccccc21)C1CCN(S(=O)(=O)N2CCCCCC2)CC1 (configuration not stated),inactive,–
CCOC(=O)N1CCN(C(=O)CSCc2ccc(Cl)cc2)CC1,6.31 µM (active),–
Fc1ccc(Nc2ccnc(-c3ccccc3C(F)(F)F)n2)cc1,2 µM (active),–
N[C@H](CCCC(=O)O)C(=O)O,inactive,–
COc1ccc2[nH]cc(CCNc3ccnc(-c4ccc5c(c4)OCO5)n3)c2c1,0.631 µM (active),–

SMILES,AC50,"activity, negative = inhibition"
NC(=O)CNCCC(c1ccccc1)c1ccccc1,inactive,–
Cc1ccc(OCC(=O)NNC(=O)CCc2ccccc2)cc1,inactive,–
CN(C)c1ccnc(Oc2ccc(Cl)cc2)c1C#N,2.51 µM (active),–
COc1ccc2c(c1)C(=O)N(CCc1ccc(S(=O)(=O)NC(=O)NC3CCCCC3)cc1)C(=O)C2(C)C,inactive,–
CC(/C=C/c1ccco1)=N/NC(=O)c1ccccc1Cl,17.8 µM (active),–
N=C(N)N1CCc2ccccc2C1,–,-6.45% [at 25.6 µM]
CN(C)CCCO[C@H]1[C@@H]2OC(C)(C)O[C@@H]2O[C@@H]1[C@H](O)CO,inactive,–
COc1ccccc1CNc1cc(-c2c(C)noc2C)ncn1,5.01 µM (active),–
O=C(COC(=O)c1ccccc1Nc1cccc(C(F)(F)F)c1)NCc1ccco1,5.01 µM (active),–
COc1ccccc1CNc1ccnc(-c2ccoc2)n1,1.58 µM (active),–
CCn1c(C)c(C)c2cc(C(=O)Nc3cccc(Cl)c3)ccc21,3.16 µM (active),–
C#CCn1c(=O)c2c(ncn2C)n(C)c1=O,inactive,–
C[C@@H](CS(=O)(=O)Cc1ccccc1)C(N)=O,–,-13.3% [at 11.4 µM]
COc1ccc(/C=N/NC(=O)c2cc(-c3ccc(C)cc3C)nc3ccccc23)cc1COC(C)=O,inactive,–
CCOC(=O)C1=C(O)C(Nc2nccs2)(C(F)(F)F)N=C1C (configuration not stated),inactive,–
COc1ccc(Oc2ncc3nc(-c4cccc(C#N)c4)c(=O)n(Cc4cccc(OC)c4)c3n2)cc1,inactive,–
CC(=O)Nc1ccc(S(=O)(=O)NC2(C(F)(F)F)NC(=O)N(c3ccc(Cl)cc3)C2=O)cc1 (configuration not stated),inactive,–
O=C(OCc1cccc(F)c1)c1ccc2c(c1)-c1ccccc1C2=O,3.55 µM (active),–
COC(=O)[C@@H]1C[C@H]1[C@@H](NC(=O)c1ccccc1)c1ccccc1,5.01 µM (active),–
O=C(c1ccco1)N1CCC[C@@]2(CCN(c3ccncc3)C2)C1,12.6 µM (active),–
CCOc1ccc2ccccc2c1C(=O)N[C@@H]1C(=O)N2[C@@H]1SC(C)(C)[C@@H]2C(=O)O,–,-7.02% [at 25.6 µM]
COc1ccccc1-c1c(C)oc2c(CN3CCN(CCO)CC3)c(O)ccc2c1=O,inactive,–
CCOC(=O)C1CCCN(S(=O)(=O)c2ccccc2)C1 (configuration not stated),inactive,–
CCCNC(=O)OC[C@@H]1O[C@H](CCO/N=C(\C)CCN2CCCCc3nc(C)c(C)cc32)C=C[C@@H]1Oc1ccc(OC)cc1,–,3.81% [at 11.4 µM]
Cc1cc(C)nc(SCC(=O)N/N=C\c2sccc2C)n1,12.6 µM (active),–

SMILES,AC50,"activity, negative = inhibition"
CCN(CC)c1ccc(SS(=O)(=O)O)cc1,inactive,–
c1cc(NNc2cccc(-c3nn[nH]n3)c2)cc(-c2nn[nH]n2)c1,–,-15.5% [at 2.29 µM]
COCCNc1ncnc2ccc(-c3ccoc3)cc12,15.8 µM (active),–
Cc1cc(S(=O)(=O)NCCN(C)C)c(C)s1,inactive,–
Cc1ccc2c(c1)N(CC(=O)NCc1cccs1)C(=O)C(C)O2 (configuration not stated),5.01 µM (active),–
CCN1C(=O)[C@H]2[C@H]3[C@H](O)[C@H](O)C/C(=N/OC[C@@H](O)[C@H]4O[C@H]5OC(C)(C)O[C@H]5[C@@H]4O)[C@@H]3CC[C@@H]2C1=O,–,-1.85% [at 11.4 µM]
O=C(O)c1cc(S(=O)(=O)NCC2CCCO2)ccc1Cl (configuration not stated),inactive,–
Cc1ccc(S(=O)(=O)N(Cc2ccccc2)c2ccccc2C(=O)NCc2ccco2)cc1,inactive,–
CCC(Sc1nc(C)cc(=O)[nH]1)C(=O)Nc1nc2c(s1)CCCC2 (configuration not stated),12.6 µM (active),–
Cc1cc(C)cc(-n2c(O)c(C=NC3CCS(=O)(=O)C3)c3ccccc3c2=O)c1 (configuration not stated),inactive,–
CCN1C(=O)[C@H]2[C@@H]3[C@H](O)C=CC(=O)[C@H]3CC[C@H]2C1=O,–,-16.7% [at 11.4 µM]
C/C(CCN1CCc2nc(-c3ccccc3)c(-c3ccccc3)cc2C1)=N\OC[C@@H](C)[C@H](OCc1ccccc1)C(C)C,–,-4.9% [at 11.4 µM]
COCCn1c(=O)c(-c2ccc(F)cc2)nc2cncnc21,0.501 µM (active),–
Cc1cc(C)c(C#N)c(Oc2ccc(F)cc2)n1,2.51 µM (active),–
CN1CCCC2(CCN(C(=O)c3cc(C(F)(F)F)cc(C(F)(F)F)c3)CC2)C1,inactive,–
c1ccc(CSc2ncnc3c2sc2nc(N4CCOCC4)c4c(c23)CCCC4)cc1,inactive,–
CCn1c(SCc2ccc(C)cc2)nnc1-c1nn(-c2ccccc2)ccc1=O,inactive,–
CC(N)=NCCCC[C@H](N)C(=O)O,inactive,–
c1ccc(-c2nc(-c3cccs3)[nH]c2-c2ccccc2)cc1,1 µM (active),–
CSc1ccccc1N1CCN(C(=O)Nc2ccc3c(c2)NC(=O)CO3)CC1,inactive,–
O=C(O)COc1c(Cl)cc(Cl)c2cccnc12,–,-1.3% [at 2.29 µM]
COc1ccccc1NC(=O)c1nn(-c2cccc(C(F)(F)F)c2)ccc1=O,5.01 µM (active),–
Cc1cc(C)c(NC(=O)C2CCCN2C)c(C)c1 (configuration not stated),inactive,–
CCOC(=O)c1c(-c2ccc(C)o2)csc1NC(=S)NC(=O)N(C)C,1.58 µM (active),–
OC[C@H]1NC[C@@H](O)[C@@H](O)[C@H]1O,inactive,–

SMILES,AC50,"activity, negative = inhibition"
C[C@@H]1CCN=C(N)S1,inactive,–
Cc1noc(NS(=O)(=O)c2ccc(NC(=O)c3ccc(Br)o3)cc2)c1C,inactive,–
C[C@@H]1C[C@@H]2[C@H]3CCC4=CC(=O)C=C[C@]4(C)[C@]3(F)[C@@H](O)C[C@]2(C)[C@@]1(O)C(=O)CO,inactive,–
CC(C)(CC(=O)Nc1ccccc1)C(=O)O,–,-15.9% [at 11.4 µM]
CSc1nsc(SC)c1NC(=O)OCC1CCCO1 (configuration not stated),20 µM (active),–
Cc1cc2ccccn2c1C(=O)c1nc(N2CCOCC2)ncc1Cl,15.8 µM (active),–
NC(N)=Nc1nc2ccc([N+](=O)[O-])cc2[nH]1,3.16 µM (active),–
CN1CCC2(CC1)CCN(S(=O)(=O)c1ccccc1)CC2,inactive,–
CCOc1ccc(-c2nnc3ccc(SC)nn23)cc1,1 µM (active),–
c1ccc2c(Nc3ccncc3)nc(-c3ccc4c(c3)OCO4)nc2c1,1.26 µM (active),–
Cc1ccc(C(=O)c2cn[nH]c2-c2cc(Cl)ccc2O)cc1,14.1 µM (active),–
CC(=O)c1cccc(NC(=O)CSCc2ccccc2)c1,2 µM (active),–
COc1ccc(-n2c(=O)[nH]cc(C(=O)Nc3ccc4c(c3)OCCO4)c2=O)cc1,inactive,–
Cc1cc2ncn(/N=C/c3ccc([N+](=O)[O-])o3)c2cc1C,10 µM (active),–
N#Cc1cccc(NC(=O)N2CCCC3(CCN(C(=O)c4csnn4)CC3)C2)c1,inactive,–
Cc1ccc2nc(NC(=O)CSCC(=O)OCC(=O)c3ccc(Br)cc3)sc2c1,8.91 µM (active),–
CN1CCN(c2cc(-c3ccc(N(C)C)cc3)ncn2)CC1,2.51 µM (active),–
CCCNC(=O)OC[C@@H]1O[C@H](CCO/N=C\c2ccc(C(=O)N3[C@H](c4ccc(C)cc4)[C@@H](C)CC[C@H]3C(=O)OC)cc2)C=C[C@@H]1Oc1ccc(OC)cc1,–,-5.52% [at 11.4 µM]
COc1cccc(C2=NOC(C(=O)NCc3ccccn3)C2)c1 (configuration not stated),inactive,–
CC1(C)CC(=O)C/C(=N/NC(=O)CCCOc2ccc(Cl)cc2Cl)C1,15.8 µM (active),–
O=C1CCCN1CC(O)CS(=O)(=O)c1ccccc1 (configuration not stated),inactive,–
FC(F)(F)c1ccccc1-c1cncnc1NCc1cccnc1,20 µM (active),–
